# Measurements: PMC12431657, “Discovery and mechanistic insights of dibenzoylmethane as a broad spectrum inhibitor of coronavirus” (PLOS Pathogens, 2025)
# Read-outs that look alike come from different tables or passages of the source. Out of some 3,300 compounds screened, about 95 (3%) showed an effect of 50% or more. What follows is part of a selection rich in strong results, with near analogues and random picks from the rest.
# Tested on: HCoV-229E
# Set-up: species or system Huh-7; HTS, protection from HCoV-229E induced cell death, luminescent cell viability (CellCounting-Lite 2.0), inhibition rate
structure (smiles),measurement,setting,value
C[C@]12CC[C@@H](O)C[C@H]1CC[C@@H]1[C@@H]2CC[C@]2(C)C(=O)CC[C@@H]12 [Etiocholanolone],229E Inhibition rate,"24 h, 10 µM; inhibitor",13.1%
C[C@]12CC[C@@H](O)C[C@@H]1CC[C@@H]1[C@@H]2CC[C@]2(C)C(=O)CC[C@@H]12 [Androsterone],229E Inhibition rate,"24 h, 10 µM; inhibitor",52.3%
C[C@]12CC[C@H](O)C[C@@H]1CC[C@@H]1[C@@H]2CC[C@]2(C)C(=O)CC[C@@H]12 [Epiandrosterone],229E Inhibition rate,"24 h, 10 µM; inhibitor",29.3%
COc1cc2cc(c1Cl)N(C)C(=O)C[C@H](OC(=O)C(C)C)[C@]1(C)O[C@@H]1[C@H](C)[C@@H]1C[C@@](O)(NC(=O)O1)[C@H](OC)/C=C/C=C(\C)C2 [Ansamitocin P-3],229E Inhibition rate,"24 h, 10 µM; inhibitor",22.8%
CN(C)NC(=O)CCC(=O)O [Daminozide],229E Inhibition rate,"24 h, 10 µM; inhibitor",12.3%
NC(=O)Cc1ccccc1 [2-Phenylacetamide],229E Inhibition rate,"24 h, 10 µM; inhibitor",20.1%
NC(=O)NCCCC[C@H](N)C(=O)O [L-Homocitrulline],229E Inhibition rate,"24 h, 10 µM; inhibitor",20.7
CC(C)(C)[C@]1(O)C[C@@H]2OC(=O)C[C@@]23C(=O)O[C@@H]2OC(=O)[C@H](O)[C@]213 [Bilobalide],229E Inhibition rate,"24 h, 10 µM; inhibitor",54.8%
C/C=C/C#CC#C/C=C/c1ccco1 [Atractylodin],229E Inhibition rate,"24 h, 10 µM; inhibitor",10.3%
C[C@@H]1CC[C@@]2(OC1)O[C@H]1[C@@H](O)[C@H]3[C@@H]4CC[C@H]5C[C@@H](O[C@@H]6O[C@H](CO)[C@H](O[C@@H]7O[C@H](CO)[C@@H](O)[C@H](O[C@@H]8OC[C@@H](O)[C@H](O)[C@H]8O)[C@H]7O[C@@H]7O[C@H](CO)[C@H](O)[C@H](O[C@@H]8O[C@H](CO)[C@@H](O)[C@H](O)[C@H]8O)[C@H]7O)[C@H](O)[C@H]6O)[C@H](O)C[C@]5(C)[C@H]4CC[C@]3(C)[C@H]1[C@@H]2C [Digitonin],229E Inhibition rate,"24 h post infection, 1 h compound pre-incubation; 10 µM; inhibitor",13.7%
CCN1C[C@]2(C)CC[C@H](OC)[C@@]34C1[C@]1(OCO[C@@]15C[C@H](OC)[C@H]1C[C@]3(O)[C@@H]5[C@H]1OC)[C@@H](OC(C)=O)[C@H]24 [Deltaline],229E Inhibition rate,"24 h, 10 µM; inhibitor",2.6%
CN1Cc2c(ccc3c2OCO3)[C@@H]2[C@H]1c1cc3c(cc1C[C@@H]2O)OCO3 [Chelidonine],229E Inhibition rate,"24 h, 10 µM; inhibitor",12.4%
CO[C@@H]1C[C@H](O[C@H]2CC[C@@]3(C)[C@H](CC[C@@]45O[C@@]46CC[C@H](C4=CC(=O)OC4)[C@@]6(C)CC[C@H]35)C2)O[C@H](C)[C@@H]1O [Adynerin],229E Inhibition rate,"24 h, 10 µM; inhibitor",9.5%
CO[C@H]1C[C@H](O[C@H]2CC[C@]3(C)[C@H]4CC[C@]5(C)[C@@H](C6=CC(=O)OC6)CC[C@]5(O)[C@@H]4CC[C@]3(O)C2)O[C@H](C)[C@H]1O[C@@H]1O[C@H](CO)[C@@H](O)[C@H](O)[C@H]1O [Periplocin],229E Inhibition rate,"24 h, 10 µM; inhibitor",25
C[C@H]1O[C@@H](O[C@H]2CC[C@@]3(C)[C@H](CC[C@@H]4[C@@H]3C[C@@H](O)[C@]3(C)[C@@H](C5=CC(=O)OC5)CC[C@]43O)C2)C[C@H](O)[C@@H]1O[C@H]1C[C@H](O)[C@H](O[C@H]2C[C@H](O)[C@H](O[C@@H]3O[C@H](CO)[C@@H](O)[C@H](O)[C@H]3O)[C@@H](C)O2)[C@@H](C)O1 [Deslanoside],229E Inhibition rate,"24 h, 10 µM; inhibitor",55.1
CC(C)=CCCC1=CC(=O)c2c(O)ccc(O)c2C1=O [Deoxyshikonin],229E Inhibition rate,"24 h, 10 µM; inhibitor",9.8%
CC1(C)[C@H]2O[C@H]2[C@H]2[C@](C)(O)[C@@H]3CC[C@@H]4[C@@H](O)[C@@]3(C[C@@H](O)[C@@]21O)C[C@@]4(C)O [Rhodojaponin III],229E Inhibition rate,"24 h, 10 µM; inhibitor",46.8%
CC(C)[C@@H]1NC(=O)[C@H](C)OC(=O)[C@@H](C(C)C)NC(=O)[C@@H](C(C)C)OC(=O)[C@H](C(C)C)NC(=O)[C@H](C)OC(=O)[C@@H](C(C)C)NC(=O)[C@@H](C(C)C)OC(=O)[C@H](C(C)C)NC(=O)[C@H](C)OC(=O)[C@@H](C(C)C)NC(=O)[C@@H](C(C)C)OC1=O [Valinomycin],229E Inhibition rate,"24 h, 10 µM; inhibitor",90.8%
COC1=CC(=O)O[C@@H](/C=C/c2ccccc2)C1 [(+)-Kavain],229E Inhibition rate,"24 h, 10 µM, inhibitor",9.8%
COC(=O)[C@]12OC[C@]34[C@H]([C@@H](O)[C@@H]1O)[C@@]1(C)CC(=O)C(O)=C(C)[C@@H]1C[C@H]3OC(=O)[C@H](OC(=O)/C=C(\C)C(C)(C)OC(C)=O)[C@@H]24 [Bruceantinol],229E Inhibition rate,"24 h, 10 µM; inhibitor",0%
